Assay results: ChEMBL document CHEMBL3988442, “University of Dundee, Small-Polar-MMV Screening Library” (2021)
The campaign covered roughly 38,000 compounds. About 1,200 (3.2%) showed an effect of 50% or more. The median lay at about -58%. This is one part of a sample in which strong results are shown more often than they occur.

Each compound was assayed on Plasmodium falciparum (assay: Calibr Malaria Delayed Death Assay SOP). Details: concentration 4.99e-06 (unit not given; other assays of the set use mol/L).
Assay type: functional, organism-based
Design: scale not given: in the data most compounds retested in dose-response had high values

SMILES	Percent Effect [%]
Cc1nccn1C1CCCN(C(=O)c2cccc3c2OCO3)C1 (stereo not drawn)	-58.82
Cc1cccc(C2(NC(=O)CCN3C(=O)CCC3=O)CCCC2)c1	-32.71
Cc1ccc(NCCCc2c(C)noc2C)nn1	-93.73
CCc1noc(CN(Cc2cccs2)C2CC2)n1	-139.3
O=C(C1CC=CC1)N1C[C@H]2CN(Cc3ccncc3)C(=O)[C@H]2C1.O=C(O)C(F)(F)F	-118.6
CNc1nc2c(s1)C(=O)CN(C(=O)NCCc1ccccc1)C2	-35.41
COCCN(Cc1sccc1C)C(=O)C1CCN(C(C)C)CC1	57.24
CN(C)c1ncccc1CNCc1ccc(N2CCOCC2)cc1	-64.22
CN1CCN(C[C@H]2CC[C@@H](Cc3ccc(CN4CCCC4)cc3)O2)CC1	35.77
CN(C)c1ccc(C(=O)NCc2csc(Br)c2)cn1	-36.5
CCN1Cc2ccccc2CC2(CCN(CC(=O)O)CC2)C1=O.O=C(O)C(F)(F)F	-102.3
COc1ccc(CCN2CCCC(CN(C)Cc3ccc(C)o3)C2)cc1 (stereo not drawn)	-48.89
Cc1cc2nc(-c3ccccc3)cc(NCC3CCCOC3)n2n1 (stereo not drawn)	20.07
Cc1cc(CC(C)Nc2nc(-c3cccnc3)nc3c2CNC3)[nH]n1 (stereo not drawn)	-0.4892
Cc1n[nH]cc1CNC1CCN(c2cccc(C(F)(F)F)c2)CC1	62.67
C=C(C)CN(CC)C(=O)c1cc(F)ccc1N1CCN(C)CC1	-6.643
CCNC(=O)c1ccnc(CC2COc3c(cccc3OC)C2)c1 (stereo not drawn)	-85.49
COc1cc(C(=O)NS(=O)(=O)c2cc(Cl)sc2Cl)ccc1OC(F)F	-57.9
CC(C)c1nc(CNC2CCCN(c3cccnn3)C2)no1 (stereo not drawn)	-23.44
Cc1oncc1C(=O)N1CCC2(CCN(Cc3cccnc3)C2=O)C1.O=C(O)C(F)(F)F (stereo not drawn)	-151.7
CCCN(CCC)c1ncc(S(=O)(=O)c2ccc(C)cc2)c(N)n1	12.69
CC(C)C(=O)N1CCC2(CN(CC3CCCC3)C2)C1.O=C(O)C(F)(F)F	-72.67

SMILES	Percent Effect [%]
Cc1cccnc1[C@H](C)NC(=O)c1cccc(CC2CCNCC2)c1	7.759
CS(=O)(=O)N1CCCC12CCN(Cc1ccoc1)CC2	-46.44
CCc1noc(C(C)N(C)CC(=O)Nc2cccc(C)c2C)n1 (stereo not drawn)	-134.7
COc1cc(C(C)=O)ccc1OCCNCc1ccco1.Cl	-1.065
CCNC(=O)c1ccc(N2CCCC(c3nccn3C(C)C)C2)nc1 (stereo not drawn)	-31.13
Cc1c(CN(C)c2cc(C3CCCNC3)ncn2)[nH]c2ccccc12 (stereo not drawn)	11.41
NC(=O)C1CCC(NC(=O)COc2ccc(Cl)c(Cl)c2)CC1 (stereo not drawn)	13.16
CC(C)=CCN1CCC2(CC1)CC(=O)N(Cc1cc(F)cc(F)c1)C2	74
O=C(O)C(F)(F)F.c1cncc(-c2ccc3c(c2)C2(CC3)CCN(c3nncs3)CC2)c1	21.42
O=C1N(Cc2cccc(F)c2F)CCCC1(O)CNCc1ccccn1 (stereo not drawn)	0.3162
CCn1ncnc1CN1CCc2[nH]cnc2C1c1ccccn1 (stereo not drawn)	-50.88
CC(=O)c1c(C)nn(CC(=O)Nc2ccc(Br)cc2)c1C	66.34
COc1c(CNC2CCc3cc(Cl)ccc32)c(C)nn1C (stereo not drawn)	17.62
CC(=O)Nc1ccc(CNCc2cccnc2N(C)C)cc1	-87.09
Cc1cccc(-c2nc(N)nc3c2CN(C(=O)C2CCCC2)C3C)c1 (stereo not drawn)	35.57
COCCC(=O)Nc1nc2c(OC)cc(F)cc2s1	-96.38
c1cnnc(N2CCCC2CNc2ncnc3c2CCC3)c1 (stereo not drawn)	-141.7
COc1ccc(OC)c(CN2CCN(Cc3cscn3)CC2)c1	-31.14
COc1cc2c(cc1CN1CCCCC1CN1CCOCC1)CCC2 (stereo not drawn)	64.85
CS(=O)(=O)Cc1ccccc1NCc1cc(Cl)ccc1Cl	-167.2
CCc1cnc(N2C[C@@H]3[C@@H](C(=O)N(C)C)CCS(=O)(=O)[C@@H]3C2)nc1	-56.54
Cc1nc(-c2cccnc2)ncc1C(=O)N1CCCC(N(C)C)CC1 (stereo not drawn)	-60.09

SMILES	Percent Effect [%]
CN(C)c1ncccc1CNc1snc(Cl)c1C#N	-8.92
COc1ccc(F)c(CN2CCCC(O)(CNCC(C)(C)C)C2=O)c1 (stereo not drawn)	48.73
CC(Oc1ccc2c(c1)OCO2)C(=O)Nc1ccon1 (stereo not drawn)	-56.4
O=C(CNC(=O)N1CCN(c2cccc(Cl)c2)CC1)Nc1ccccn1	-109.2
CN1[C@H](Cn2cncn2)C[C@@H]2CN(Cc3ccsc3)CC[C@@H]21.O=C(O)C(F)(F)F.O=C(O)C(F)(F)F	35.13
O=C(c1csc(C2CC2)n1)N1CCCCC1Cn1cccn1 (stereo not drawn)	-84.46
COc1ncc(CN2C[C@@H]3CC[C@@](O)(c4ccc(C)cn4)[C@@H]3C2)cn1.O=C(O)CC(O)(CC(=O)O)C(=O)O	-80.6
COc1ccccc1CN1CC(O)CN(C(=O)OCC(C)C)CC1=O (stereo not drawn)	-17.94
Cc1cccc(C(C)NCC2CCS(=O)(=O)CC2)c1 (stereo not drawn)	7.654
c1csc(CN(Cc2ccsc2)CC2CCCO2)n1 (stereo not drawn)	-152.6
O=C(CNc1cc(-n2cnnn2)ccc1F)Nc1ccccc1Cl	-49.6
Cc1cnn(CC2CN(Cc3nc(-c4ccco4)no3)CCO2)c1 (stereo not drawn)	-38.17
CCn1c(C)cc(C(=O)Nc2ccccc2CN(C)C(C)=O)c1C	-65.04
CCOc1ccc2[nH]c3c(N(C)CC4OCCO4)ncnc3c2c1	-160.2
Cc1cccc(N2CCN(C(=O)C3CC4(CCNCC4)CN3)CC2)n1 (stereo not drawn)	-69.89
Cc1cc(C(O)CCNS(=O)(=O)c2ccc(Cl)s2)c(C)o1 (stereo not drawn)	-41.19
O=C(O)c1cc(-c2ccn(CC3CC3)n2)n2ccccc12	-79.58
CCN1CCN(CC(O)c2cc(Cl)ccc2Cl)CC1 (stereo not drawn)	76.72
CS(=O)(=O)NC1CCN(CCc2ccccc2)CC1	-29.4
Cc1ccnc(N2CCN(C[C@]3(O)CCCN4CCCC[C@@H]43)CC2)c1	7.79
CS(=O)(=O)c1ccc(CNC(=O)NCc2cc[nH]n2)cc1	-45.13
CC(O)CN1CCC(CNCc2cn(-c3ccccc3)nn2)CC1 (stereo not drawn)	-67.96

SMILES	Percent Effect [%]
COc1ccc(NC(=O)Cn2nc(C)ccc2=O)cc1OC	-36.97
CCC(c1ccc(F)cc1)S(=O)(=O)CCO (stereo not drawn)	-152
COCCn1ccnc1CN1CCc2[nH]cnc2C1c1ccccn1 (stereo not drawn)	-16.31
CN1CCC(C(=O)N2CCN(Cc3cccc(Cl)c3)CC2)CC1=O (stereo not drawn)	-101.4
CCc1cnc(N)nc1NCCCn1cc(Cl)cn1	84.03
CNC(=O)C1(c2cnccn2)CCCN1C(=O)c1cccnc1OC (stereo not drawn)	-138.6
Cc1cc(C(=O)Nc2cccn(Cc3ccc(F)cc3)c2=O)on1	-10.66
CCOCC1CN(C(=O)N2CCCC2)Cc2cnn(CC)c21 (stereo not drawn)	-92.45
COC1COC2(CCN(Cc3cccc(C#N)c3)CC2)C1.O=C(O)C(F)(F)F (stereo not drawn)	-4.356
O=C1CC(c2cccs2)c2sc(C(=O)O)c(-c3ccccc3)c2N1 (stereo not drawn)	-70.62
CC(C)n1ncc2c1NC(=O)CC21C(=O)Nc2c(Cl)cc(Br)cc21 (stereo not drawn)	-58.13
Cc1cccc2c1OCCC2NCc1c(C)nn(C)c1N(C)C (stereo not drawn)	-2.294
O=C(NCc1nnc2n1CCCC2)c1cn(-c2ccccc2)nn1	-72.42
Cc1csc(CNC(=O)NCC2(c3ccc4c(c3)OCO4)CC2)n1	-58.48
CCN1CCC2(CC1)CC(NCc1cccc(C)n1)c1ccccc1O2.O=C(O)C(F)(F)F.O=C(O)C(F)(F)F.O=C(O)C(F)(F)F (stereo not drawn)	91.27
O=C(CCn1cccn1)NCC(c1cccs1)N1CCOCC1 (stereo not drawn)	-64.96
O=C(NC[C@H]1OC[C@@H](N(CC2CC2)CC2CC2)[C@@H]1O)Nc1ccccc1	64.49
c1ccc(-c2cc(CN3CCCCCC3c3ccco3)on2)nc1 (stereo not drawn)	-88.84
Cc1cc(C)c(CNCC(O)c2ccc(F)c(F)c2)c(C)c1.Cl (stereo not drawn)	92.75
CCOc1ccc(OCC)c(NCc2cc(C)on2)c1	-105.8
CCCn1ncc(CN(Cc2cccnc2)Cc2ccsc2)c1C	-140.4
Cc1sc2nc(CCN)nc(N3CCC(N4CCCC4)CC3)c2c1C	84.16

SMILES	Percent Effect [%]
Cn1cc(C2COC3(CCN(C(=O)c4ccccn4)CC3)C2)cn1.O=C(O)C(F)(F)F (stereo not drawn)	-70.09
CCOC(=O)CC1(Nc2nc(C)nc3c2cnn3C)CCCCC1	-28.38
CC(C)(C)c1nccc(N2CCC(OCCN3CCCCC3)C2)n1 (stereo not drawn)	62.36
O=C(CCN1CCCC1c1cccc2c1OCCO2)N1CCCCC1 (stereo not drawn)	72.46
COc1ccccc1N1CCC(NCc2c(C)noc2C)C1 (stereo not drawn)	24.81
COc1cccc(CN(C)Cc2nc(C(C)C)no2)c1	-65.15
Cc1ccc(CN2Cc3nnn(C)c3C(COCC(=O)N(C)C)C2)s1.O=C(O)C(F)(F)F (stereo not drawn)	-90.04
O=C(C1CCC1)N1CCC(C2CCN(Cc3ccc(Cl)cc3)C2)CC1 (stereo not drawn)	64.14
O=C(O)C(F)(F)F.c1ccc(NC[C@@H]2CCC[C@@H]3CN(Cc4nccs4)C[C@@H]32)nc1	55.03
CCN1CCC(CNC(=O)NCc2cc(-c3ccc(C)cc3)no2)C1 (stereo not drawn)	-139.2
CC(CNS(=O)(=O)CCCC#N)c1ccsc1 (stereo not drawn)	-35.87
CCc1ncc(CN2CCC(CCc3ccccc3)CC2)cn1	5.724
CC(C)(CN1CCC2(CCOCC2)CC1)N1CCOCC1	-173.8
OCc1cccc(CNCc2cccc3c2OCCO3)c1	41.91
CN(C)CC(=O)N1CCC2(CCc3ccc(-c4ccncc4)cc32)CC1.O=C(O)C(F)(F)F.O=C(O)C(F)(F)F	-49.14
Clc1ccc(C2(CNC3=NCCN3)CCCCC2)cc1.I	89.77
COc1cccc(CNc2nc(C)cc(C)n2)c1OC	-94.43
O=S(=O)(Cc1ccccc1Cl)NCCCN1CCCC1	78.29
CN(C)CCN(C)C(=O)Cc1ccc2c(c1)OCCO2.O=C(O)CC(O)(CC(=O)O)C(=O)O	-18.25
Cc1noc(C)c1C(=O)N1CCC2(CC(N(C)c3ccncn3)C2)C1 (stereo not drawn)	-76.24
